± gives the standard deviation of the averaged measurements. Over roughly 25,000 sequences, “ln(normalized median fluorescence intensity)” has its median near 7.9; the highest 2% begin near 11. For the sample, the highest values were picked, then their nearest neighbours and some sequences at random.

The test system of this assay is PfAP2-I AP2 domain 3 (GST-tagged). Description: gcPBM binding intensity (ln(normalized median fluorescence intensity)); higher = stronger DNA binding. In a few lines:
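GST-fused DNA-binding domains of P. falciparum, expressed in E. coli, were applied at about 25 μg on average for 1 h to an Agilent 4 × 180k array of primer-extended double-stranded 36-bp intergenic genomic probes and negative controls. Binding intensity is the highest Masliner-normalised natural-log median intensity across replicate spots of either probe orientation, measured with Alexa488 anti-GST antibody and a 488 nm scan.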
As for “CCATAACTCATATGCACACATAAATATTACATATAT [CACACA_site3821]”, the “gcPBM binding intensity (ln)” value worked out at 8.87 ± 0.13.

With “TTTTATATTTTATGCACACTTATAAGAAATATGTAC [CACACA_site3040]”, the “gcPBM binding intensity (ln)” value worked out at 10.5 ± 0.52.

For the sequence “ATCCTCTTTACAATATGTACATAAATATATATTTAT [XGTACX_site8001]”, the “gcPBM binding intensity (ln)” value amounted to 8.47 ± 0.43.

In the case of “TAATAACTACAAAAAAAAAAGAAAAATAGAAAAAGG [CACACA_negctrl_site1102]”, the “gcPBM binding intensity (ln)” value was 7.75 ± 0.67.

Take “ATACTAACATTTTTTTGTACATATAACTATAAAATA [XGTACX_site1033]”: the “gcPBM binding intensity (ln)” value worked out at 8.09 ± 0.47.

As to “ATATGTAGATGATATTATTACTTTTCAAAAATTCAA [CACACA_negctrl_site933]”, the “gcPBM binding intensity (ln)” value amounted to 7.58 ± 0.39.

“GAAACTATGTAATGCACACCAAAATAAAATTATTAA [CACACA_site1904]”: the “gcPBM binding intensity (ln)” value was determined as 10.9 ± 1.

For “AAGAAAAGCATAGATGCACACATATATATATATATA [CACACA_site8675]”, the “gcPBM binding intensity (ln)” value was 9.485 ± 0.078.

“TATAATATTAATGACTGTACTCATACGTATATTTAT [XGTACX_site5493]”: the “gcPBM binding intensity (ln)” value was determined as 7.79 ± 0.3.

As to “ATAAAATACAAAGGGACACACATATGAGTCTACAAA [CACACA_site3092]”, the “gcPBM binding intensity (ln)” value stood at 7.54 ± 0.6.

Take AAAAAAAAAAAAAAAGTGCATTAATAAATTTTAATA: the “gcPBM binding intensity (ln)” value turned out to be 11.5 ± 0.61.

As to “ATATAATAAGGTTAAGCACACATATTACATATATAA [CACACA_site9110]”, the “gcPBM binding intensity (ln)” value was found to be 8.35 ± 0.23.

Take “ATAATAAATACACTAGTGCAAAATAATATATGTACT [GTGCAC_site9707]”: the “gcPBM binding intensity (ln)” value stood at 10.4 ± 0.22.

As for “TTAGTAAATACATTTGCACACATTATTTTTTAACAT [CACACA_site5448]”, the “gcPBM binding intensity (ln)” value worked out at 9.36 ± 0.11.

Consider “TCAGATCCATAGAAGGTGCAAATAACAAAAATACAA [GTGCAC_site9610]”, for which the “gcPBM binding intensity (ln)” value worked out at 11 ± 0.43.

As to “ACTAGACAAAATATAATGCACACTATTATTTTTATT [CACACA_site2726]”, the “gcPBM binding intensity (ln)” value is 10.9 ± 0.65.

On to “CATATATATTTTATATGTACATATATATTTTATATA [XGTACX_site8665]”, for which the “gcPBM binding intensity (ln)” value amounted to 7.59 ± 0.15.

For “TAAATATATAAACACACACACATTAATACAGATATT [CACACA_site5851]”, the “gcPBM binding intensity (ln)” value came out at 7.72 ± 0.54.

As for “TTTTTTCAATTTTTTTTAAATAAACCACAAAAAAAA [CACACA_negctrl_site1701]”, the “gcPBM binding intensity (ln)” value stood at 7.74 ± 0.49.

Consider “TGCATAATTAAAAATGGTACACTGTATTTATAATAT [XGTACX_site1575]”, for which the “gcPBM binding intensity (ln)” value was 7.95 ± 0.61.

Consider “TATTTCTGATTATTTTGTACACATTATATATAATGC [XGTACX_site6990]”, for which the “gcPBM binding intensity (ln)” value is 8.04 ± 0.29.

As to “AAAATTAAAAATAACACACACATATTTATATTTATA [CACACA_site7329]”, the “gcPBM binding intensity (ln)” value stood at 7.59 ± 0.4.

Regarding “TTATAATATTAATGTGCACACAATTAAAATATTATA [CACACA_site2046]”, the “gcPBM binding intensity (ln)” value turned out to be 10.6 ± 0.26.

For the sequence “AGAGATACATAAAAAAGTACATATAAAATTTAGGAA [XGTACX_site7201]”, the “gcPBM binding intensity (ln)” value was found to be 7.96 ± 0.19.

“TATGGTTTTAAAAAATGTACGCAAGTGCGTTAATTT [XGTACX_site3945]”: the “gcPBM binding intensity (ln)” value stood at 11.2 ± 0.93.

For “AAAATAGCTGTATAGAGTACATATAAATAATGTTGT [XGTACX_site5692]”, the “gcPBM binding intensity (ln)” value is 7.57 ± 0.58.

With “TGTAATGTTTACAACACACAAATTATAAATACAAAA [CACACA_site5047]”, the “gcPBM binding intensity (ln)” value worked out at 7.67 ± 0.59.

Take “AAATATATATAAAACTCACACATTATCTTATAACCA [CACACA_site5268]”: the “gcPBM binding intensity (ln)” value was 7.83 ± 0.23.

Turning to “TTTAATTTTCGGTGTGCACACAACTATGAGTTTTTA [CACACA_site3034]”, the “gcPBM binding intensity (ln)” value amounted to 9.565 ± 0.035.

For “ATTTTTATTTTTTTTGTGCACATTTTCATTTTCTAT [GTGCAC_site9580]”, the “gcPBM binding intensity (ln)” value was found to be 10.4 ± 0.47.

In the case of “CATCAAGTGAATTGTTGTACTTTACATTGTTTTTAT [XGTACX_site7261]”, the “gcPBM binding intensity (ln)” value worked out at 7.89 ± 0.69.

With “AAAAACAAAATTTGGAGTACAGTTATAATATTATTA [XGTACX_site5245]”, the “gcPBM binding intensity (ln)” value came to 8 ± 0.24.

Consider “TATATATATATATTCACACATAAATATATGCACCCA [CACACA_site4263]”, for which the “gcPBM binding intensity (ln)” value amounted to 11.1 ± 0.68.

For the sequence “AAAAAAATTAAATCAAGTACTCATTCTTAAATTATA [XGTACX_site1274]”, the “gcPBM binding intensity (ln)” value was 7.32 ± 0.49.

In the case of “GTCAAATTTTTGTGCACACATATATAGTTATTATTA [CACACA_site2241]”, the “gcPBM binding intensity (ln)” value was 11.2 ± 0.23.

On to “TATAATTATTTTTTTCTAAATATTATAAGGTATTCA [GTGCAC_negctrl_site205]”, for which the “gcPBM binding intensity (ln)” value was 7.18 ± 0.33.

For the sequence “ACTTTAAAAAGATTCACACAAAATATATAAAAATAT [CACACA_site5334]”, the “gcPBM binding intensity (ln)” value stood at 7.75 ± 0.39.

As for “AATAATATATATTACACACGCATCGTTCATTTATTT [CACACA_site2391]”, the “gcPBM binding intensity (ln)” value was determined as 7.87 ± 0.92.

In the case of “ATTAAAAGTTTATACAAATAAAAAACAAAACAAAAA [CACACA_negctrl_site1030]”, the “gcPBM binding intensity (ln)” value was 7.7 ± 0.55.

With “TATAATTATATTTGGAGTACAAATTTTTTTTTTTTT [XGTACX_site7494]”, the “gcPBM binding intensity (ln)” value turned out to be 7.765 ± 0.007.

Take “AATAAATTAGAAGGATGTACTTTGTTTAATATAGAG [XGTACX_site1943]”: the “gcPBM binding intensity (ln)” value stood at 7.83 ± 0.37.

As to TTTTATGCGCAATAAGTGCATTTAAAATATATATAT, the “gcPBM binding intensity (ln)” value came out at 11 ± 0.13.

Take “TTATTTTTCTTTATTGGTACACACGAAAAAAAAATT [XGTACX_site6482]”: the “gcPBM binding intensity (ln)” value was 8.03 ± 0.3.

For “ATGTTTGAGCCTAAGGTGCATATAAAAATATATGTG [GTGCAC_site9690]”, the “gcPBM binding intensity (ln)” value came out at 11 ± 0.66.

Take “TTTATTTAAAATAAGTGTACTAGAAAAATTAAGCAG [XGTACX_site4982]”: the “gcPBM binding intensity (ln)” value worked out at 8.55 ± 0.16.

As for “AATTTTTAGAAGAACACACACATATATATTATGACC [CACACA_site246]”, the “gcPBM binding intensity (ln)” value is 7.75 ± 0.65.

On to “TATAAATATACAAAGGTGCATAAAAAGTTATGTTTT [GTGCAC_site9832]”, for which the “gcPBM binding intensity (ln)” value was found to be 11.2 ± 0.26.

For “AATACATGAATATGTAGTACAGAAAAAAAAAATATA [XGTACX_site1945]”, the “gcPBM binding intensity (ln)” value is 7.89 ± 0.6.

On to “ATGATGTCTTTATATTGTACATATATGAAGACGTTA [XGTACX_site7751]”, for which the “gcPBM binding intensity (ln)” value amounted to 7.79 ± 0.29.

For “ATAATTATATGGCTAGCACACAATAAATAATTATAT [CACACA_site3815]”, the “gcPBM binding intensity (ln)” value came to 7.92 ± 0.42.

On to “TTCATATATTATTATGCATGTTCATAAATTATCTAA [TGCATGCA_site896]”, for which the “gcPBM binding intensity (ln)” value amounted to 7.88 ± 0.58.

Regarding “ATATATTTATAATACACATGCAATGATATAATATAT [TGCATGCA_site20]”, the “gcPBM binding intensity (ln)” value was found to be 8.43 ± 0.75.

On to “AAAATTAAAATATCACGTACGAAGAAAAAATTAAGA [XGTACX_site6437]”, for which the “gcPBM binding intensity (ln)” value was 7.86 ± 0.54.

For the sequence “TACAATCTAAAATACACACGCACACCGAAAAAAAAA [CACACA_site3520]”, the “gcPBM binding intensity (ln)” value turned out to be 8.13 ± 0.37.

With “TTTAAAATAAATTAATAGAACAAAAATAAAATGATT [GTGCAC_negctrl_site375]”, the “gcPBM binding intensity (ln)” value came to 7.78 ± 0.67.

Turning to “ATCATTTTTAATAAATGTACAAGTTTTAAAAAAAAA [XGTACX_site7340]”, the “gcPBM binding intensity (ln)” value stood at 7.7 ± 0.6.

Consider ACATATTAAATATGAGTGCAATATATATATATATAA, for which the “gcPBM binding intensity (ln)” value came out at 10.9 ± 0.43.

In the case of “TCACTTTTATAATATAATATTCTATATCTTATTTTT [GTGCAC_negctrl_site717]”, the “gcPBM binding intensity (ln)” value is 7.47 ± 0.47.

The values are drawn from the supplement of paper PMC11417369.
